Data from the supplement of paper PMC12067093, “Discovery and optimisation of a covalent ligand for TRIM25 and its application to targeted protein ubiquitination” (Chemical Science, 2025).
Of roughly 21,000 targets only a part is listed; those with the largest changes were picked by preference.

Compound: Cc1cc(ccc1-c1ccccc1)C(=O)N1CCCN(CC1)C(=O)CCl [compound 10]
Assay: probe-labelled cysteine peptide fold change vs DMSO (competition) (log2 fold change); higher = less target engagement (more negative = stronger competition)
Settings: THP-1, incubation time: 4 h
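Note: competitive profiling in live THP-1 cells: cysteine peptides tagged with an iodoacetamide desthiobiotin (IA-DTB) probe, intensity after compound treatment relative to DMSO-treated cells.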

Chain of UniProt P36776 (P36776 whole entry, looked up): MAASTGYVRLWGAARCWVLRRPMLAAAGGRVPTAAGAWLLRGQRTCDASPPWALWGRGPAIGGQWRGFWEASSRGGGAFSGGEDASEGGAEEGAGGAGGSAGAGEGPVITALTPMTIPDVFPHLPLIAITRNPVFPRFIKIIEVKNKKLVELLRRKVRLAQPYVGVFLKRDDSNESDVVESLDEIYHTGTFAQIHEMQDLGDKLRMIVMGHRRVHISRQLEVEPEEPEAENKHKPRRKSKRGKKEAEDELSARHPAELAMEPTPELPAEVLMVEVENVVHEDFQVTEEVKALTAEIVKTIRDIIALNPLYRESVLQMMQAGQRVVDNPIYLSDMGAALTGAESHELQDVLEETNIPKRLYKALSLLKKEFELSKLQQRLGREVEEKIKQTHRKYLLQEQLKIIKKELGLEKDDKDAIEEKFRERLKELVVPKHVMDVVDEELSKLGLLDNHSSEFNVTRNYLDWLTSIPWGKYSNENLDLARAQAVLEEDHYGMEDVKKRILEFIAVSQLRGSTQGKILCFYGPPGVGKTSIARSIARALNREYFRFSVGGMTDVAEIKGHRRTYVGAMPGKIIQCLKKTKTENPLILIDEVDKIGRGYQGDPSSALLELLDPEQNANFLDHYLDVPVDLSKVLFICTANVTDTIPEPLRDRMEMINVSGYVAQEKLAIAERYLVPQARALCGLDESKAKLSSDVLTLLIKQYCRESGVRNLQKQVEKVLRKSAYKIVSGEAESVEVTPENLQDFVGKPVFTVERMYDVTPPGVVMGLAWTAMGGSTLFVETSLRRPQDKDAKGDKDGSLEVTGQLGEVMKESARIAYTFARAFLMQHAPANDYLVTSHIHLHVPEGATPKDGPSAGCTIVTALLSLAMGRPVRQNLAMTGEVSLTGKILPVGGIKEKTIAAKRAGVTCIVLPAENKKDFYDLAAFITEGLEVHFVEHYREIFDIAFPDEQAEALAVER
Chain of UniProt Q8NE86 (Q8NE86 whole entry, looked up): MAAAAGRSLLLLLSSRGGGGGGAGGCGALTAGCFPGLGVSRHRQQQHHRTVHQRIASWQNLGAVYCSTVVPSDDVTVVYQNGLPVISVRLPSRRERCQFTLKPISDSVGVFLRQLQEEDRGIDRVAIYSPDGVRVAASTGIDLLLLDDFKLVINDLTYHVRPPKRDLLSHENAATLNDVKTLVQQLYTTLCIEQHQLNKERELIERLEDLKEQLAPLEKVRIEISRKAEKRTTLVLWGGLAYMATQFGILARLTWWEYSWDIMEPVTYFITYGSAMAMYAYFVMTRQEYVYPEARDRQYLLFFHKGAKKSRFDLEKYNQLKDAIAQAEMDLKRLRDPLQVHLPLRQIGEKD
Chain of UniProt O75608 (O75608 whole entry, looked up): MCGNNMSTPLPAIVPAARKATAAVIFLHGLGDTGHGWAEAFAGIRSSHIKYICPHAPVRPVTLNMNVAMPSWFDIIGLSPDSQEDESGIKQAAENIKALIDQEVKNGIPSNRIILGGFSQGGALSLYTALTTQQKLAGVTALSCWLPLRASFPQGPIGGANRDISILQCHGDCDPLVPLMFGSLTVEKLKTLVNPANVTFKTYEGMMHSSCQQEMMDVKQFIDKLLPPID
Chain of UniProt Q9UBB5 (Q9UBB5 whole entry, looked up): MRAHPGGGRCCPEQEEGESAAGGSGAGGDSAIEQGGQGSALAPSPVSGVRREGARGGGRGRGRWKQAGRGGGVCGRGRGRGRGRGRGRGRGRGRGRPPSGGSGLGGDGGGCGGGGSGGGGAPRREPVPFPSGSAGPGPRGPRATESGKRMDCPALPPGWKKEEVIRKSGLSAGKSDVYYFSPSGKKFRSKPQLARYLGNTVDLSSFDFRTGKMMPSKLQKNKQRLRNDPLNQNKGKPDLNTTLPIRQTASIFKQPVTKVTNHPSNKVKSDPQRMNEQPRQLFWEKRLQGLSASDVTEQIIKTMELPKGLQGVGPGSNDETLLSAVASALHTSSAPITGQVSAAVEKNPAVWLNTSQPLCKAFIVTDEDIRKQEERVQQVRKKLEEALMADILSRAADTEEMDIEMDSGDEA
Chain of UniProt Q8WV92 (Q8WV92 whole entry, looked up): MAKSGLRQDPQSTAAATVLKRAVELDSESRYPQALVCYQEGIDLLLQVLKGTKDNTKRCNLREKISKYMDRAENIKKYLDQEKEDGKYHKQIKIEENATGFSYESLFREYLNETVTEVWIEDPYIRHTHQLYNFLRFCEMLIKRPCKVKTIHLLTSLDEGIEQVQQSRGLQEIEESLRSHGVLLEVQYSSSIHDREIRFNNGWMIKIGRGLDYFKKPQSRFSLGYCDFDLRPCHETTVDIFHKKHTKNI
Chain of UniProt P49736 (P49736 whole entry, looked up): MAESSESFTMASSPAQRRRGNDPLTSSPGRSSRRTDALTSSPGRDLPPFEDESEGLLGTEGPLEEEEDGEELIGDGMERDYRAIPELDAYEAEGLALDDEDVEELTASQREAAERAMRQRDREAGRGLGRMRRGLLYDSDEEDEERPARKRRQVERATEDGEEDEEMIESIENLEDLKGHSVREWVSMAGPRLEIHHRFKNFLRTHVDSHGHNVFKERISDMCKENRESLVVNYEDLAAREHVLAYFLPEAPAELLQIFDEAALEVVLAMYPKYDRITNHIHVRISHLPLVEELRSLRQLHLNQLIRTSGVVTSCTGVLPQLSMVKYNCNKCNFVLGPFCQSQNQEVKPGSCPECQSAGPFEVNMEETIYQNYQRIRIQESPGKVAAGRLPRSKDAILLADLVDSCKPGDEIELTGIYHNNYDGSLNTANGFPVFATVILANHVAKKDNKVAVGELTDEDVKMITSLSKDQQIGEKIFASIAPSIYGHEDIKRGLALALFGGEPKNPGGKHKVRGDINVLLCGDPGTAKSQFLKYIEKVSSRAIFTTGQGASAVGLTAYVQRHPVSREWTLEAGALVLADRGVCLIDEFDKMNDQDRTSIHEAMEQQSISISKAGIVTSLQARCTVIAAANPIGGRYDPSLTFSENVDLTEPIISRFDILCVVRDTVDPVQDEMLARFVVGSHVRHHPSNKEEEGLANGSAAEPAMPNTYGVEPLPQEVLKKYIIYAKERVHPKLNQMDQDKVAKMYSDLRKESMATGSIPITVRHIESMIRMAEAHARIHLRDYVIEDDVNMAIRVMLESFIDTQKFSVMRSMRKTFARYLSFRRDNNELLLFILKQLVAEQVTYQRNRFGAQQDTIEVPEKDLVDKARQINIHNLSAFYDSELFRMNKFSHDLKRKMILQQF
Chain of UniProt Q9Y6C9 (Q9Y6C9 whole entry, looked up): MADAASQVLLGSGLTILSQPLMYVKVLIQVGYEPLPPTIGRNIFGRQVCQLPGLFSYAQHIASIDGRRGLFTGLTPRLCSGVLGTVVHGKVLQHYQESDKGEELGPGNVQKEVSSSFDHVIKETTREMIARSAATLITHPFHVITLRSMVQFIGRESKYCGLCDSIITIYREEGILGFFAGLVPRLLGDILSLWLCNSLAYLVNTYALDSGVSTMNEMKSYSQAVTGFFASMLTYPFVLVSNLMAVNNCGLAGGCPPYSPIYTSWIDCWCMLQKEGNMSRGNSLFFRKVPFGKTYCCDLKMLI
Chain of UniProt Q66K74 (Q66K74 whole entry, looked up): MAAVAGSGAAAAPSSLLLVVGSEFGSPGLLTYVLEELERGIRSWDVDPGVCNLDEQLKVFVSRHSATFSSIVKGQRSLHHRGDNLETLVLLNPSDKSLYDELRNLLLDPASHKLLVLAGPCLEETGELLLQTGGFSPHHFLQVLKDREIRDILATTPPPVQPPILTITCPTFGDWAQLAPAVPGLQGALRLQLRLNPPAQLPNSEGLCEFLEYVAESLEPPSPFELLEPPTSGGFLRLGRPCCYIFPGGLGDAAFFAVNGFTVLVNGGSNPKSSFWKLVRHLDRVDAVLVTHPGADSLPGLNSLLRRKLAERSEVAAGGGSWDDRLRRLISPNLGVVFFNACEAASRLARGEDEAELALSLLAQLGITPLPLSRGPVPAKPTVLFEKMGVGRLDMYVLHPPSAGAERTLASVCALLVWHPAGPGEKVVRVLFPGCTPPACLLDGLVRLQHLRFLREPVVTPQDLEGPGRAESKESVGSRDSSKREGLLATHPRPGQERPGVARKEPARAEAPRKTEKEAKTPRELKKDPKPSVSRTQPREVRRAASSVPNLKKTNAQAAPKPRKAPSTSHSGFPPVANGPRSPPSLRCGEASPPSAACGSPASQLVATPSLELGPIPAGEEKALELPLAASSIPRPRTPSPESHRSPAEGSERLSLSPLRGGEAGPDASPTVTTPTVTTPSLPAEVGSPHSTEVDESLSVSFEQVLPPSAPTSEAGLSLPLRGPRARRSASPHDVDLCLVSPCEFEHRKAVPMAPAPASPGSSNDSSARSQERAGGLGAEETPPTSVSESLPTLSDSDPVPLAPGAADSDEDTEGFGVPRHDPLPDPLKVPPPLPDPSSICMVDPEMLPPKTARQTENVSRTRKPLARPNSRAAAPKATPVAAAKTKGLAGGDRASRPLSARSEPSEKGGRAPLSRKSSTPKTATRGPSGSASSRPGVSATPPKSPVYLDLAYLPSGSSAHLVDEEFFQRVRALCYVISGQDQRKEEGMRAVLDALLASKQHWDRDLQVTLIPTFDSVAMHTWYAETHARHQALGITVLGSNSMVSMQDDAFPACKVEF
Chain of UniProt Q9NXB0 (Q9NXB0 whole entry): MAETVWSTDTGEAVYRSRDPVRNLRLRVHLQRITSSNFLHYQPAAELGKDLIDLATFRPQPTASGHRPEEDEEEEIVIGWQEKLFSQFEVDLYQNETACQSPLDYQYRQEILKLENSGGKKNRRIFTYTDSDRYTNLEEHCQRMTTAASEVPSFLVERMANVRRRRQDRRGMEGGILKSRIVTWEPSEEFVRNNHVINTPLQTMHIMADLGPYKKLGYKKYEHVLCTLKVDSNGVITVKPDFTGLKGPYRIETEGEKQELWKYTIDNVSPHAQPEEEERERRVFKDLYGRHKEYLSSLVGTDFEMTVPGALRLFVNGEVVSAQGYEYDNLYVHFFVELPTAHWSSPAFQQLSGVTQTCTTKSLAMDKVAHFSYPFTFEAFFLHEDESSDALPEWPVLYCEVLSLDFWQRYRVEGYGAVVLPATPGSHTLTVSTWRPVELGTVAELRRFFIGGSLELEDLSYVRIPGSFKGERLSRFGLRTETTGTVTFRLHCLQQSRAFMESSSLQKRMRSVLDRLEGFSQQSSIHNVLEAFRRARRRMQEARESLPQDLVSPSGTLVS

Row | Target | probe-labelled cysteine peptide fold change (10 µM) | probe-labelled cysteine peptide fold change (50 µM)
1 | MKS1_Q9NXB0_226_KYEHVLCTLK (UniProt Q9NXB0) | -0.112 | 0.305
2 | MCM2_P49736_584_GVCLIDEFDK (UniProt P49736) | 0.0289 | 0.142
3 | MITD1_Q8WV92_226_FSLGYCDFDLRPCHETTVDIFHK (UniProt Q8WV92) | 0.0984 | 0.0591
4 | MCU_Q8NE86_191_TLVQQLYTTLCIEQHQLNK (UniProt Q8NE86) | 0.0411 | -0.0406
5 | MTMR3_Q13615_473_CPVFLQWLDCVHQLQR (UniProt Q13615) | -0.0651 | 0.044
6 | LONP1_P36776_909_AGVTCIVLPAENKK (UniProt P36776) | -0.00288 | -0.138
7 | MAK16_Q9BXY0_17_QFCSFK (UniProt Q9BXY0) | -0.115 | -0.166
8 | LYPLA1_O75608_144_LAGVTALSCWLPLR (UniProt O75608) | 0.21 | 0.0595
9 | LRPPRC_P42704_571_YCQEPR (UniProt P42704) | 0.261 | 0.6
10 | MTCH2_Q9Y6C9_49_QVCQLPGLFSYAQHIASIDGR (UniProt Q9Y6C9) | -0.0446 | 0.0916
11 | MAP1S_Q66K74_435+440_VLFPGCTPPACLLDGLVR (UniProt Q66K74) | -0.0708 | -0.133
12 | MRPL35_Q9NZE8_150_EFVFCNK (UniProt Q9NZE8) | -0.362 | -0.257
13 | LRPPRC_P42704_380_EDGPSVFGSFFLQHCVTMNTPVEK (UniProt P42704) | 0.0471 | 0.322
14 | MBD2_Q9UBB5_111_GRPPSGGSGLGGDGGGCGGGGSGGGGAPR (UniProt Q9UBB5) | -0.142 | -1.1
